# HT1080-NT tox = kills 2HG-producing HT-1080-NT fibrosarcoma cells; Potency, µM (titrated, usually from 46.1 µM), without a hit: at the top dose activity, negative = less viability, hits mostly cytotoxic; hit rate 1.6% among 360,000; HT-1080-NT fibrosarcoma viability, CellTiter-Glo ATP luminescence, 48 h;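 further: NT is the 2HG producing partner of a matched IDH1 knockdown line; 0% = DMSO-treated cells and -100% = media-only wells without cells; nearly all actives have a fitted effect of over 55% in size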
#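 A 48-hour cytotoxicity screen used HT-1080-NT cells plated 2 hours before compound delivery. ATP-based CellTiter-Glo luminescence measured viability, normalized to DMSO and no-cell controls.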
# KB-3-1 tox = kills parental KB-3-1 adenocarcinoma cells; KB-3-1 viability, CellTiter-Glo ATP luminescence, 72 h; Potency, µM (titrated, usually from 46.1 µM), usual class: cytotoxic; AID 1347075; hit rate 1.4% among 400,000; further: nearly all actives have a fitted effect of over 60% in size
#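 Luminescent ATP read-out (CellTiter-Glo) measures survival of drug-naive KB-3-1 cells after 72 h compound exposure at 37 °C. Titration series was screened from lowest to highest concentration, with DMSO vehicle plates as background controls.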
# KB-V1 cytotox = KB-V1 MDR subline cytotoxicity; KB-V1 MDR cells viability, CellTiter-Glo, 72 h; Potency, µM (highest dose often 46.1 µM), actives largely listed as cytotoxic; hit rate 3.4% among 400,000; AID 1347076; further: nearly all actives have a fitted effect of over 60% in size
#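 Readout: CellTiter-Glo luminescence, 10 min after addition. Cells: KB-V1 MDR subline, 72 h at 37 degrees C with compound. Analysis: corrected, normalized data fitted to concentration-effect curves.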
# HT1080 IDH1KD tx = HT-1080 IDH1 knockdown cell toxicity (counter line); Potency, µM (series often up to 46.1 µM), without a hit: at the top dose activity, negative = toxicity, actives largely listed as cytotoxic; HT-1080 IDH1 knockdown viability, ATP luminescence, 48 h; hit rate 2% among 360,000;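 further: 0% = DMSO wells and -100% = cell-free medium wells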
#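 After a 2 h attachment period, IDH1KD HT-1080 cells took pin-transferred compound for 48 h at 37 °C; ATP-based luminescence after 10 min room-temperature reagent incubation reported viability.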
# Starred values were filed as active, the others as inactive; i = inactive; u = inconclusive; x = not tested or not shown; [ ] = dose if it differs, or a comment. Rows were chosen to be rich in hits. Some 5.7% of all compounds tested hit in one or more screens of this group. The call rests on the fitted dose curve; in most records, active means well fitted curve in the direction sought with a large enough effect; inconclusive means small, poorly fitted or top-dose-only effect, or another doubt; inactive means no such curve, though single readings can be large; an effect the other way counts as inactive or inconclusive. Unless noted, on the % scale 0 is the no-effect control and ±100 the full control effect; potency means the concentration at half of the fitted maximal effect.
SMILES,HT1080-NT tox,KB-3-1 tox,KB-V1 cytotox,HT1080 IDH1KD tx
N=c1c2c(ncn1CCCO)Oc1c(ccc3ccccc13)C2c1ccccc1 (configuration not stated),u,u,16.4µM*,-29.6%
O=C(Nc1nnc(SCC(=O)N2CCCc3ccccc32)s1)c1cccc2ccccc12,-17.5%,i,i,-15.4%
OC(CNCc1ccccc1)COCc1ccc(Cl)cc1 (configuration not stated),-27.5%,i,i,-15.6%
COc1ccccc1OCCOCCOc1ccc(C)cc1[N+](=O)[O-],7.2%,i,13µM*,14.7%
Cc1cc(C(=O)COC(=O)CC2Sc3ccccc3NC2=O)c(C)n1-c1ccc(Br)cc1 (configuration not stated),-3.2%,i,u,-11.3%
Cc1ccc(Cn2ncc(Cl)c(Cl)c2=O)cc1,u,i,i,u
Cc1ccccc1-c1cc(C(=O)Nc2sc(C(=O)OC(C)C)c(C)c2C#N)c2ccccc2n1,u,5.17µM*,8.2µM*,u
O=C(CCCCCn1c(SCc2ccncc2)nc2ccccc2c1=O)NCc1ccco1,u,i,u,11.2µM*
COc1ccc(CCC(C)NCC2CCCCC2)cc1 (configuration not stated),-23.5%,u,20.6µM*,-6.7%
Oc1ccc2ccccc2c1C=Nc1ccccc1Br,-24.0%,i,i,-27.4%
O=C(CN1CCN(c2ccc(O)cc2)CC1)Nc1cc([N+](=O)[O-])ccc1Cl,4.1%,i,8.2µM*,10.5%
COc1ccc(/C=N/n2c(SC)nnc2-c2ccccc2)cc1C,u,u,18.4µM*,u
Cc1ccccc1NC(=O)c1c(C)oc2ccc(O)c(CN3CCOCC3)c12,x,i,i,x
CCc1nc2cccnc2n1-c1ccc(CC(=O)Nc2ccc(C)cc2)cc1,x,i,i,x
COc1ccc(C2NC(=O)c3ccccc3N2)cc1OC (configuration not stated),-0.9%,i,i,2.7%
COc1ccc2c(CNCc3cccs3)c(C(=O)O)n(Cc3ccc(F)cc3)c2c1,x,16.4µM*,i,x
c1ccc(-c2ccc(-c3nc(-c4ccccn4)no3)cc2)cc1,10µM*,13µM*,8.2µM*,12.6µM*
O=C(NCc1ccco1)c1cc2nc(C3CC3)cc(C(F)(F)F)n2n1,-6.6%,i,u,-8.6%
CCOC(=O)c1c(S(=O)(=O)N2CCCC(C(=O)NCc3ccc(Cl)cc3)C2)c(C)n(C)c1C (configuration not stated),x,i,i,x
CCc1c(C)sc2c1CCN(Cc1ccccc1)C2c1ccccc1 (configuration not stated),x,u,i,x
CCOC(=O)CSc1nc2c(sc3ccccc32)c(=O)n1CCCN1CCOCC1,-2.4%,i,14.6µM*,-4.8%
CCOc1ccc(OCC)c(NC(=O)c2nnn(CC(=O)Nc3cc(C)cc(C)c3)c2N)c1,u,i,i,20.6µM*
CCOCCCNC1=C(Cl)C(=O)c2ccccc2C1=O,12.5%,u,i,-6.2%
CS(=O)(=O)N(CC(=O)Nc1ccc(Br)cc1)C1CCCCC1,u,23.1µM*,u,u
CCCCCc1c(-c2ccc(Br)cc2)ncn1CCc1ccccc1OC,16.4µM*,u,16.4µM*,20.6µM*
SMILES,HT1080-NT tox,KB-3-1 tox,KB-V1 cytotox,HT1080 IDH1KD tx
CC1Cc2ccccc2C[N+]1(C)CC(=O)c1ccc(I)cc1 (configuration not stated),x,i,i,x
N#Cc1c(-c2ccccc2)c(-c2ccccc2)n(Cc2ccco2)c1NC(=O)c1cccs1,-3.4%,i,5.62µM*,-3.1%
Cc1cccn2cc(-c3cccc(NC(=O)C(C)C)c3)nc12,x,i,i,x
OC(c1cc(C(F)(F)F)nc2c(C(F)(F)F)cccc12)C1CCCCN1 (configuration not stated),13µM*,u,u,10.3µM*
CCOc1ccccc1CNC(=O)CN1C(=O)CCn2nc(-c3cn(C)c4ccccc34)cc21,x,i,i,x
CCCNS(=O)(=O)c1ccc(CCC(=O)N2CCN(c3ccc(OC)cc3)CC2)cc1,-22.4%,i,20.6µM*,9.8%[9.24 µM]
Cc1cccc(N2CCN(C(=O)CCn3c(=S)[nH]c4cc5c(cc4c3=O)OCO5)CC2C)c1 (configuration not stated),-8.1%,i,10.3µM*,0.8%
N#Cc1ccc(CSc2nnc(-c3ccncc3)n2CCc2ccccc2)cc1,23.1µM*,u,u,u
COc1ccc(C(O)P(=O)(OCC(C)C)OCC(C)C)c(OC)c1 (configuration not stated),12.7%,i,16.4µM*,10.6%
CC(C)Cc1cc(C(=O)Nc2sc3c(c2C#N)CCC3)no1,0.0%,i,i,-11.0%
CC(C)[C@@H]1CC2=C(C(=O)OC(C)(C)O2)[C@H](CCc2ccccc2)O1,-15.3%,i,i,16.4µM*
O=C(NCCSc1c(-c2ccccc2)[nH]c2ccccc12)c1ccc(S(=O)(=O)N2CCOCC2)cc1,x,i,i,x
C=C(C)COc1ccc(-c2n[nH]c(C)c2-c2ccc(OC)cc2)c(O)c1,20.6µM*,u,u,18.4µM*
C/C(=N\NC(N)=S)c1ccc(Cl)s1,-0.3%,16.4µM*,6.51µM*,-10.5%
COc1ccc(-c2csc(N(CC3CCCO3)C(=O)c3ccc(C)cc3)n2)cc1 (configuration not stated),-26.3%,u,3.66µM*,u
COc1cccc(CNC(=O)Cc2ccc(-c3ccccc3)cc2)c1,u,u,u,18.4µM*
Cn1c(SCc2ccccc2F)nc2cccnc21,9.0%,i,18.4µM*,2.8%
CCOC(=O)c1cnc2c(OC)cccc2c1N1CCN(c2ccccc2OC)CC1,-26.4%,u,u,-14.6%
COc1cccc(NC(=O)c2cc3c(=O)n(C)c4ccccc4c3n2C)c1,x,i,i,x
CCC(c1nnnn1-c1ccc2c(c1)OCCO2)N1CCN(c2ncccc2C(F)(F)F)CC1 (configuration not stated),-11.1%,u,u,u

# Screening results from PubChem.
